Compounds with a hit are over-represented: about 2.9% of the library has one in this group of screens.
DRD3 agonist = agonists of human D3 dopamine receptor | 0.58% of 410,000 active | D3R DiscoveRx beta-arrestin cells, luminescence, 90 min | P35462 | max activation, %; in the data active means max activation above about 30%; further: 0% is about no effect
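Cells at 1500/well, incubated overnight, then treated with pinned compounds (dopamine as control) for 90 min at 37 degrees C. DiscoveRx reagent added for 30 - 60 minutes at room temperature; luminescence read.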
TRPML1 agonist = activates the human TRPML1 channel; Q9GZU1; TRPML1-expressing cells, Ca2+ dye fluorescence, FDSS; activation, % (test concentration not listed); 0.12% of 410,000 active; in the data active means activation above about 50%; inconclusive means mostly about 30% to 49%; further: 0% is about no effect
Target sequence (Q9GZU1 whole entry, looked up): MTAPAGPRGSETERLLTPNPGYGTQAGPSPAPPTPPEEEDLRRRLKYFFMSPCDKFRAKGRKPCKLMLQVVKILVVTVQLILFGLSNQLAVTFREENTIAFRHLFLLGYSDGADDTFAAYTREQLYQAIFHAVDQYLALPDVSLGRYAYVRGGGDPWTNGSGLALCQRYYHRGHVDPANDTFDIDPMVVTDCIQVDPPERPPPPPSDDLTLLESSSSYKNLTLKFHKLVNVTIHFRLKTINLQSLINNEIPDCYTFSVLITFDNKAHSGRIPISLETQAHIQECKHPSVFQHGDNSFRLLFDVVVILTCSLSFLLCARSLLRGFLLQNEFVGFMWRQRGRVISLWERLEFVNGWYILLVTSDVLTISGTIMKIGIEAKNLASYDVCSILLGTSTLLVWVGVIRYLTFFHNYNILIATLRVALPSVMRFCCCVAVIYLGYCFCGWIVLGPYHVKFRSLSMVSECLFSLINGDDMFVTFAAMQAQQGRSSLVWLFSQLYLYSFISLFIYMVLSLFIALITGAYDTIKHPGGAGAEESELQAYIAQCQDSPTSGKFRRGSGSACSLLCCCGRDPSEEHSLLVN
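Agonist activity was taken from a 110 s kinetic Ca2+ dye read on the FDSS after pinning compounds onto TRPML1-DL cells. The cells were seeded at 1,500/well with Tet inducer, incubated about 16 h, then dye-loaded at room temperature.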
D3 antag = D3 dopamine receptor (human) antagonism | P35462 | D3R cells, DiscoveRx beta-arrestin luminescence, antagonist mode; active compounds read low | max response, negative = inhibition, % | 2.5% of 360,000 active; in the data active means max response below about -50%; inconclusive means no clear call, values can overlap the other calls; further: on the % scale 0 is the no-effect control and ±100 the full control effect
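Cells plated overnight at 1500 cells/well, then exposed to library compounds with dopamine controls for 90 minutes at 37 degrees C. DiscoveRx reagent added for 30–60 minutes at room temperature; luminescence read, quantitative HTS format.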
TRPML1 inh = inhibitors of human TRPML1 channel; activity change, negative = inhibition, % (test concentration not listed); 0.02% of 390,000 active; Q9GZU1; TRPML1-inducible cells, Ca2+ dye fluorescence, FDSS; active compounds read low; inhibition of EC80 agonist-evoked calcium signal; in the data active means activity change below about -50%; inconclusive means between about -30% and that limit;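 further: stimulus is agonist 54-4 at its EC80 concentration; on the % scale 0 is the no-effect control and ±100 the full control effect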
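Calcium fluorescence in TRPML1-DL cells induced overnight with Tet: a 110 s read after compound pin addition, then a 110 s antagonist read after challenge with 54-4 at 4 uM final (EC80).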
* = called active by the depositor; ? = inconclusive; / = no result shown; ! = not confirmed by another sample.

SMILES | DRD3 agonist | TRPML1 agonist | D3 antag | TRPML1 inh
COc1cc(OC)c(OC)cc1CN(C)CC1CCCN(CCc2ccccc2F)C1 (configuration not stated) | -3.4 | 0.3 | -51.2* | -5.1
CC1(C)[C@@H](O)CC[C@]2(C)[C@H]3C(=O)C=C4[C@@H]5C[C@@](C)(C(=O)O)CC[C@]5(C)CC[C@@]4(C)[C@]3(C)CC[C@@H]12 | 17.7 | -0.6 | 0.0 | -2.6
NC(=S)c1cc2ccc(O)cc2oc1=O | -25.1 | -0.6 | -68.3* | -9.0
CNC[C@H](CC1CCCCC1)NC[C@H](CO)NCCc1cccc(C(F)(F)F)c1 | -35.1 | -0.5 | -84.0* | -3.4
CCCCNC(=O)Cn1c(SCc2ccccc2C)nc2ccncc21 | / | -0.8 | / | /
Cc1ccc2ccc3ccc(C)nc3c2n1 | -28.9 | -0.3 | 25.7 | 0.6
Cc1ccc(SCC(=O)NNC(=O)c2ccccc2)cc1C | -16.3 | -1.5 | -69.9* | -5.8
COc1cccc(-c2cc(C(=O)Nc3nc4ccccc4s3)c3ccccc3n2)c1 | -28.9 | -0.4 | -59.0* | -15.0
COc1cccc(OCCCN2CCCCC2)c1 | -42.9 | 0.3 | -12.9 | 3.1
C(=C\c1ccccc1)/CN1CCN(C(c2ccccc2)c2nnnn2Cc2ccccc2)CC1 (configuration not stated) | -18.5 | 1.1 | -70.5* | 14.4
CSc1nc(N2CCOCC2)c2c3c(sc2n1)CCC3 | 11.0 | 1.0 | -65.1* | 3.4
Oc1ccc(Cl)cc1C1C=C(c2ccc3c(c2)OCO3)NC(c2cc(Br)ccc2F)N1 (configuration not stated) | / | 1.7 | / | -12.1
CCCCN1CCC(CN2C(=O)C(=O)NC[C@@H]2Cc2ccccc2)CC1 | -25.0 | -0.4 | -19.5 | 8.9
C=CCOC(=O)c1[nH]c2c(c1C)C(=O)CC(c1ccco1)C2 (configuration not stated) | -9.2 | 2.3 | -25.6 | -1.8
Cc1ccc2c(c1)N(CC(=O)N1CCCC1)C(=O)c1cccnc1O2 | -1.6 | -0.7 | -85.8* | 0.7
CCc1nnc(NS(=O)(=O)c2ccc(NC(=S)NC(=O)c3ccc(Br)cc3)cc2)s1 | -15.5 | 1.4 | -65.4* | -11.3
CN(C)CC/C=C1\c2cc(F)ccc2CSc2ccccc21 | -43.5 | 3.1 | -51.7* | 19.7
Cc1ccc(C)c2nc3sc(C(=O)N4CCCc5ccccc54)c(N)c3cc12 | -19.2 | 7.0 | -53.8* | -0.5
Cc1ccccc1NC(=O)CCn1nc(-c2ccccc2)c2ccccc2c1=O | 4.2 | -0.2 | / | 13.6
O=C1c2cccc3cccc(c23)C(=O)N1CC1CCN(CC(O)COc2ccc3ccccc3c2)CC1 (configuration not stated) | -16.5 | 1.3 | ? | 38.6
CCc1noc(C)c1C(=O)OCC(=O)Nc1cccc(C)c1 | 3.9 | 0.1 | 11.5 | 25.9
Cc1oc(-c2ccccc2F)nc1CN1CCC(C(=O)NC2CC2)CC1 | 0.6 | -0.5 | -25.0 | 5.4
CN(C)CCOC(=O)Cc1ccc(Cl)cc1 | -1.6 | -0.1 | 1.5 | -0.8
CC1(c2nnc(Cc3ccccc3)o2)CC(c2cccc([N+](=O)[O-])c2)=NO1 (configuration not stated) | 31.9* | -0.2 | 12.9 | -11.2
COCCNC(=O)C1(C)CCN(Cc2ccc3ccccc3c2Br)C1 (configuration not stated) | -12.7 | -0.6 | 106.2 | /
SMILES | DRD3 agonist | TRPML1 agonist | D3 antag | TRPML1 inh
OC(CNC1CCCc2ccccc21)COc1c(Cl)cccc1Cl (configuration not stated) | -23.6 | -0.4 | -78.3* | 1.3
Cn1cc(C(=O)c2ccccc2)cc1-c1nc2ccccc2n1C | 1.4 | -0.4 | 23.6 | -9.5
CC(C)(C)OC(=O)N1CCC(c2c(C(=O)NC3CCCCC3)cnn2-c2cccc(Cl)c2)CC1 | -6.4 | 16.7 | / | 5.6
CCOC(=O)N1CCC(NCCNC(=O)c2ccc(Cl)cc2)CC1 | -13.8 | 1.4 | -73.9* | 30.2
COc1ccc(C)c2sc(N(Cc3cccnc3)C(=O)CCc3ccccc3)nc12 | 6.7 | 2.2 | / | 1.4
O=C(Oc1c(Cl)cc(Cl)c2cccnc12)c1cccs1 | -16.4 | 4.1 | ? | 8.7
CCCCCCCCNCCS(=O)(=O)NCc1ccccc1OC | -32.0 | -0.8 | -60.1* | 9.8
Cn1cccc1C(=O)Nc1nc(-c2ccccn2)cs1 | -3.3 | -1.3 | -56.3* | 12.1
COc1ccc(NC(=S)NC(NC(=O)C(C)C)C(Cl)(Cl)Cl)c([N+](=O)[O-])c1 (configuration not stated) | -1.2 | 1.0 | -69.4* | -0.7
CC(C)(C)n1ncc2c(=O)n(Cc3ccc(OC(F)(F)F)cc3)cnc21 | / | 0.4 | / | 45.8
CCOc1ccc(S(=O)(=O)Nc2ccccc2SC)cc1 | -17.2 | 3.4 | -64.6* | 9.9
COc1ccc(NC(=S)Nc2ccccc2)cc1 | 5.9 | 0.8 | 3.7 | -13.5
CN(CC(=O)Nc1ccc(Cl)cc1)C(=O)C1=COCCO1 | -6.6 | 0.0 | 6.2 | 1.6
O=C(c1ccc2c(=O)n(-c3ccccc3)c(=O)[nH]c2c1)N1CCN(Cc2cccs2)CC1 | / | 0.1 | / | /
COc1ccc(-n2nnnc2C(CCc2ccccc2)N2CCN(C/C=C/c3ccccc3)CC2)cc1 (configuration not stated) | -17.5 | 0.0 | -76.1* | /
N#Cc1ccc(OCC(=O)N2CCc3ccccc32)cc1 | -11.0 | 0.0 | -0.9 | -14.3
COc1ccc(OC)c(-c2csc(NC(=O)Cc3ccccc3OC)n2)c1 | -23.1 | 1.9 | -62.6* | 24.9
CC1CCN(C(=O)c2ccc(NC3=C(Cl)C(=O)N(Cc4ccccc4)C3=O)cc2)CC1 | -33.1 | 0.9 | -53.0* | -6.2
CS(=O)(=O)Nc1cccc2cccnc12 | -16.6 | 0.4 | -56.9* | -9.1
S=c1[nH]nc(-c2cc(-c3ccco3)[nH]n2)n1-c1ccccc1Cl | -3.6 | 0.1 | -51.7* | -4.5
COc1ccccc1Nc1nc(N)nc(CN2CCC(C)CC2)n1 | -14.0 | -1.1 | -17.9 | 18.5
O=[N+]([O-])c1cccc(/C=N/N2CCN(Cc3ccccc3)CC2)c1 | -13.7 | -0.7 | 4.3 | -6.0
CC1CCCC(NC(=O)CSc2ccc(F)cc2)C1C (configuration not stated) | -0.3 | 0.6 | -7.0 | -4.4
COc1cc(CN2CCc3ccccc3C2)ccc1O | -22.0 | -0.1 | -90.2* | -1.9
O=C(Oc1ccccc1)c1ccc(COC(=O)c2cnccn2)cc1 | -2.0 | 1.0 | -106.4* | 16.9

Screening results as filed in PubChem BioAssay.
